# From PubChem BioAssay
# This is a sample that favours compounds with a hit; in the whole collection about 0.85% have one here.
# MmCpn inh = M. maripaludis TRiC chaperonin inhibition; purified Mm-Cpn ATPase, ADP Transcreener TR-FRET; Potency, µM (top dose mostly 76.9 µM), without a hit: at the highest dose activity, negative = inhibition, hits mostly inhibitors; 330,000 tested, 0.031% active; AID 504842; note: potency is the fitted concentration of half-maximal effect; % is set by controls: 0 for no effect and ±100 for the full control effect; nearly all actives have a fitted effect of over 80% in size
#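 Purified archaeal chaperonin (25 nM final) was preincubated with compound for 10 min at 37°C, then ATP (10 uM final) was added for 30 min at 37°C in Tris pH 7.4/KCl/MgCl2/DTT buffer. ADP was quantified by HTRF Transcreener TR-FRET.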
# Akt phos inh = Akt phosphorylation inhibition; 360,000 tested, 0.32% active; Neuro2A IGF-stimulated pAkt S473 HTRF, 20 min; active compounds read low; AID 651550; activity change, % for hits at 50 µM; in the data active = activity change below about -80%; inconclusive = mostly about -51% to -80%; note: % is set by controls: 0 for no effect and ±100 for the full control effect
#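 Neuro2A cells (4,500/well, DMEM with 0.5% FBS) were treated with compound at a single 50 µM final concentration, stimulated with 6 nM IGF for 20 min at 37 °C, and lysed. Phospho-Akt Ser473 was read by HTRF as 665/615 ratio ×10^4.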
# GLS inh = inhibitors of human glutaminase (GLS) | GLS enzymatic activity, qHTS titration | Potency, µM (doses to about 45.5 µM), for the others: at the highest dose activity change, negative = inhibition, most hits filed as inhibitors | 410,000 tested, 0.21% active | AID 624170; note: potency is the fitted concentration of half-maximal effect; % is set by controls: 0 for no effect and ±100 for the full control effect
# Target sequence (O94925 whole entry, looked up): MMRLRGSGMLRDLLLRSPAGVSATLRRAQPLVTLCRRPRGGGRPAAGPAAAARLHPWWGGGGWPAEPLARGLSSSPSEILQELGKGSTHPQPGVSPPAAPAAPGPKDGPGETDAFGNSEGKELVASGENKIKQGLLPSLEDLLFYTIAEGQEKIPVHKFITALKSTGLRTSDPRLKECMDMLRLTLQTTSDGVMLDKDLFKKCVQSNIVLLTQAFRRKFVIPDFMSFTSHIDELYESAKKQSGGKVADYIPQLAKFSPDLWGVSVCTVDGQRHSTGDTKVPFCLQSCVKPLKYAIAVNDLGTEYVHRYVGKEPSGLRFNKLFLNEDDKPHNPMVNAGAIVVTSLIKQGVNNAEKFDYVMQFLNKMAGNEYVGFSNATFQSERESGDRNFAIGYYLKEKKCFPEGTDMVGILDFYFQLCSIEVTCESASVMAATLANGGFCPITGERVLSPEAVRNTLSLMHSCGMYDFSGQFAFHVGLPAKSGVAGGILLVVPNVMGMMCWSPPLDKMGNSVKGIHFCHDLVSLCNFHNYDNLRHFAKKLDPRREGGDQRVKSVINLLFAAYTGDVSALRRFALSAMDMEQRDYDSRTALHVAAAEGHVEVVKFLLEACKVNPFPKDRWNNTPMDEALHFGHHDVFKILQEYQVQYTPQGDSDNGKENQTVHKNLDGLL
#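 Read-out is an Amplex red fluorescence increase coupled through glutamate oxidase and HRP, measured before and after 30 min room-temperature incubation. hKGA is in 45 mM KH2PO4 (pH 8.2) with 0.02% Tween-20; glutamine added as 1mM solution.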
# IDH1 R132H inh = human IDH1 R132H inhibition; O75874; IDH1-R132H enzyme, NADPH consumption, diaphorase/resazurin fluorescence; Potency, µM (series often up to 76.6 µM), for inactives: at the highest dose activity change, negative = inhibition, actives largely listed as inhibitors; 390,000 tested, 0.093% active; note: potency is the fitted concentration of half-maximal effect; % is set by controls: 0 for no effect and ±100 for the full control effect; nearly all actives have a fitted effect of over 65% in size
#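 IDH1-R132H (0.5 ug/mL dispensed) in pH 7.5 Tris buffer was preincubated 30 min with compound, then given a substrate mix of 0.016 mM NADPH and 2 mM alpha-KG for 80 min at room temperature; remaining NADPH was read by diaphorase/resazurin fluorescence.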
# Glioma ERSR ind = induces the endoplasmic reticulum stress response in human glioma cells | U87-MG GRP78 promoter luciferase reporter, 16 h | Potency, µM, for the others: at the top dose activation, hits mostly activators | 420,000 tested, 0.02% active; note: potency is the fitted concentration of half-maximal effect; series mostly up to about 76 µM; % of control where 0% means no effect; nearly all actives have a fitted effect of over 35% in size
#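 ERSR induction read as luciferase luminescence (Bright-Glo, 10 min at room temperature) in stably transfected human U87-MG glioma cells exposed to compounds for 16 h, using GRP78 as sensor.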
# CCT modulator = changes cytosolic chaperonin activity; purified chaperonin ATPase assay, HTRF ADP detection, 30 min; activity change, % (test concentration not listed), hits read low; 360,000 tested, 0.3% active; in the data active = activity change below about -30%; note: % is set by controls: 0 for no effect and ±100 for the full control effect
#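 TRiC at 40 or 20 nM final (batch-dependent) in 30 mM Tris pH 7.4, 100 mM KCl, 5 mM MgCl2, 1 mM DTT, with compound at single 76 uM and 10 uM ATP, 30 min at 37 deg C. ADP detected by HTRF Transcreener, 665/615 ratio.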
# IDH1 autofl = interferes with resorufin fluorescence in IDH1 counter-screen | shares compounds with IDH1 R132H inh | Resorufin detection reagent fluorescence interference, cell-free | inhibition of signal, % at 51.2 µM | 750 tested, under 10 active | AID 623980;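 note: 0% = wells with normal resorufin and full inhibition = wells lacking resorufin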
# WT IDH1 inh = wild-type IDH1 (human) inhibition counterscreen | shares compounds with IDH1 R132H inh | WT IDH1 enzyme, NADPH diaphorase/resazurin fluorescence | Potency, µM (highest dose often 115 µM), without a hit: at the top dose activity change, negative = inhibition, usual class: inhibitors | 750 tested, 9% active;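 note: potency is the fitted concentration of half-maximal effect; 0% = full WT IDH1 enzyme control and full inhibition = no enzyme wells; nearly all actives have a fitted effect of over 55% in size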
# IDH1 R132H conf = inhibits human mutant IDH1 enzyme in cherrypick confirmation; AID 624002; IDH1 R132H enzyme, NADPH diaphorase/resazurin fluorescence; Potency, µM (series often up to 76.6 µM), for the others: top-dose activity change, negative = inhibition, usual class: inhibitors; 750 tested, 83% active; shares compounds with IDH1 R132H inh; note: potency is the fitted concentration of half-maximal effect; nearly all actives have a fitted effect of over 50% in size
# * hit, by the source's call; i = inactive; u = inconclusive; x = no result given. Unless noted, calls come from the whole dose curve; as a rule, active = well fitted curve in the direction sought with a large enough effect; inconclusive = small, poorly fitted or top-dose-only effect, or another doubt; inactive = no such curve, though single readings can be large; an effect the other way counts as inactive or inconclusive.
SMILES,MmCpn inh,Akt phos inh,GLS inh,IDH1 R132H inh,Glioma ERSR ind,CCT modulator,IDH1 autofl,WT IDH1 inh,IDH1 R132H conf
Cc1oc(-c2ccccc2NC(=O)C2CCCO2)nc1CNC(=O)c1[nH]c2c(C)ccc(C)c2c1C (configuration not stated),x,x,x,x,-5.0%,x,x,x,x
CCc1ccc(NC(=O)CN2C(=O)C3CCCN3c3ccc(S(=O)(=O)N(CC)CC)cc32)cc1 (configuration not stated),x,x,1.5%,44.7µM*,-3.0%,x,-5.4,-3.6%,28.2µM*
CS(=O)(=O)c1ccc(C(=O)OCc2nnc(-c3ccccc3)o2)cc1[N+](=O)[O-],1.1%,i,-14.8%,u,-17.6%,2.2,-3.9,9.0%,25.1µM*
Cc1cc(NC(=O)CCC(=O)N(c2ccccc2)C(C(=O)NC2CCCC2)c2ccccc2F)no1 (configuration not stated),-0.1%,i,0.0%,u,-1.5%,0.0,-1.1,5.1%,22.4µM*
CC1(C)C=Cc2c(c3c(c4c(=O)c(-c5ccc(O)cc5)coc24)OC(C)(C)CC3)O1,-1.2%,i,-0.2%,39.8µM*,6.0%,-0.5,9.3,-14.0%,25.1µM*
CC12C=CC(=O)C=C1CCC1C2C(O)CC2(C)C1CCC2(O)C(=O)COC(=O)CCC(=O)O (configuration not stated),x,x,-5.2%,x,-2.9%,x,x,x,x
COc1ccc(N(C(=O)CCC(=O)Nc2cc(C)on2)C(C(=O)NC2CCCC2)c2ccco2)cc1 (configuration not stated),-1.4%,i,-3.2%,-3.6%,-1.0%,-1.2,x,x,x
Cn1c(=O)n(C)c2cc([N+](=O)[O-])c(N3CCN(S(=O)(=O)c4ccc5ccccc5c4)CC3)cc21,1.7%,i,4.9%,0.9%,-1.4%,-3.2,x,x,x
CCc1cc(C(=O)NCC2Cc3cc(C)cc(-c4cc(C(C)=O)ccc4F)c3O2)n(C)n1 (configuration not stated),x,x,x,x,-3.4%,x,x,x,x
CC(CCc1ccccc1)NC(=O)COC(=O)c1ccc(S(C)(=O)=O)c([N+](=O)[O-])c1 (configuration not stated),1.0%,i,3.0%,u,-17.0%,-2.7,-3.1,1.8%,u
Cc1cccc(N(C(=O)c2snc(C(N)=O)c2N)C(C(=O)NC2CCCC2)c2ccc(C)o2)c1 (configuration not stated),-2.2%,i,-13.6%,u,-5.3%,-1.3,0.9,7.5%,25.1µM*
Cc1ccc(C(=O)Nc2cccc(-c3nc(CNC(=O)c4ccc(F)cc4Cl)c(C)o3)c2)s1,x,x,x,x,-3.8%,x,x,x,x
Cc1ccc(-n2c(=O)c3c(C)c(C(=O)N(C)C)sc3n(Cc3ccccc3C)c2=O)cc1C,x,x,2.2%,u,0.1%,x,-4.7,2.0%,22.4µM*
CCc1ccc(-n2c(=O)c3c(C)c(C(=O)N(C)C)sc3n(Cc3cccc(C)c3)c2=O)cc1,x,x,-21.0%,u,-3.5%,x,-3.3,-9.7%,31.6µM*
C/C=C(/C)C(=O)Nc1cccc(C2=NOC3(C2)C[C@@H](C(N)=O)N(C(=O)CC(c2ccccc2)c2ccccc2)C3)c1 (some centres not stated),-0.6%,i,-7.3%,-12.0%,-1.1%,1.6,x,x,x
CSc1ccc(-c2cccc([N+](=O)[O-])c2)nn1,3.2%,i,-6.8%,15.7%,-0.2%,2.9,x,x,x
CC(=O)N1c2ccc(Cl)cc2C2C=CCC2C1c1cccc2ccccc12 (configuration not stated),-2.1%,i,-12.3%,14.7µM*,-9.3%,1.3,10.6,39.8µM*,6.31µM*
CC1(C)Oc2ccc3ccc(=O)oc3c2/C(=C/Nc2ccccn2)C1=O,-0.4%,x,-0.5%,29.3µM*,-1.4%,-1.9,-7.2,38.7%,11.2µM*
CCNC(=O)[C@H]1CCCN1C(=O)[C@H](CCCN=C(N)N)NC(=O)[C@H](CC(C)C)NC(=O)[C@H](CC(C)C)NC(=O)[C@@H](Cc1ccc(O)cc1)NC(=O)[C@H](CO)NC(=O)[C@@H](Cc1c[nH]c2ccccc12)NC(=O)[C@H](Cc1cnc[nH]1)NC(=O)[C@@H]1CCC(=O)N1,x,x,19.8%,x,-2.9%,x,x,x,x
O=C(NCCc1nnc2n1CCN(Cc1cc3ccccc3o1)CC2)c1ccoc1,x,x,x,x,-5.2%,x,x,x,x
Cc1cc(N)c2ccccc2n1,-0.2%,i,-3.8%,4.3%,-3.0%,-3.7,x,x,x
CC[C@@H](CCC=C(C)C)C(=O)N(Cc1ccccc1)c1ccccc1,-16.1%,i,-5.1%,u,-0.3%,-1.6,-0.2,u,15.8µM*
CCC(=O)C1=C(c2ccc(Cl)cc2)N(C(=O)CC)n2c(C)nnc2S1,x,x,1.8%,44.7µM*,-2.5%,x,-13.2,299.4%,14.1µM*
COc1cc(CN2CCOc3ccc(CN4CCC(O)(c5cccnc5)CC4)cc3C2)cc(OC)c1,x,x,x,x,-5.9%,x,x,x,x
COc1ccc(C(=O)Nc2cc(C(=O)O)cc(C(=O)O)c2)cc1Cl,0.9%,i,-2.8%,0.6%,-0.5%,-0.5,x,x,x
SMILES,MmCpn inh,Akt phos inh,GLS inh,IDH1 R132H inh,Glioma ERSR ind,CCT modulator,IDH1 autofl,WT IDH1 inh,IDH1 R132H conf
COc1cccc(CNc2ncnc3sc(C(=O)N4CCOCC4)c(C)c23)c1OC,x,x,x,x,-1.3%,x,x,x,x
Cc1c(O)ccc(C(=O)CN2CCN(c3ccc(F)cc3)CC2)c1O,-2.2%,i,12.7%,-1.7%,3.1%,-3.9,x,x,x
Cn1c2ccccc2c(=O)c2c(=O)n(C3CCCCC3)c(-c3ccco3)nc21,0.4%,i,10.8%,26.1µM*,-0.8%,-0.9,-11.0,23.9%,22.4µM*
CCOc1ccc2c(c1)C(NC(C)=O)C(=O)N2CCN1CCOCC1 (configuration not stated),-6.5%,i,13.4%,29.3µM*,-3.7%,-8.1,3.2,79.4µM*,25.1µM*
CN1CCCN(C(=O)[C@@H]2C[C@@H](Sc3nc4ccccc4[nH]3)CN2Cc2ccc(-c3ccccc3)cc2)CC1,x,x,x,x,-4.5%,x,x,x,x
N#CC(=C1C=C(Br)C(=NO)C=C1Cl)c1ccc(Cl)cc1,x,i,-12.2%,u,-2.4%,1.6,5.9,u,28.2µM*
CC1(C)Oc2ccc3ccc(=O)oc3c2/C(=C/Nc2cccc(O)c2)C1=O,2.4%,i,0.0%,u,-5.3%,-3.1,4.8,32.1%,39.8µM*
